In all, about 18,000 sequences were measured (“log2 normalized intensity”: median about 0.36, highest 2% from about 7.3 on). The full list was thinned out, with the highest values kept by preference.

Consider 43 sequences from PMC10726135, “HNF4α isoforms regulate the circadian balance between carbohydrate and lipid metabolism in the liver”.

In the assay the target is T1, HNF4alpha8 (COS-7 nuclear extract) (Homo sapiens, UniProt P41235-5 1-452).
T1 sequence: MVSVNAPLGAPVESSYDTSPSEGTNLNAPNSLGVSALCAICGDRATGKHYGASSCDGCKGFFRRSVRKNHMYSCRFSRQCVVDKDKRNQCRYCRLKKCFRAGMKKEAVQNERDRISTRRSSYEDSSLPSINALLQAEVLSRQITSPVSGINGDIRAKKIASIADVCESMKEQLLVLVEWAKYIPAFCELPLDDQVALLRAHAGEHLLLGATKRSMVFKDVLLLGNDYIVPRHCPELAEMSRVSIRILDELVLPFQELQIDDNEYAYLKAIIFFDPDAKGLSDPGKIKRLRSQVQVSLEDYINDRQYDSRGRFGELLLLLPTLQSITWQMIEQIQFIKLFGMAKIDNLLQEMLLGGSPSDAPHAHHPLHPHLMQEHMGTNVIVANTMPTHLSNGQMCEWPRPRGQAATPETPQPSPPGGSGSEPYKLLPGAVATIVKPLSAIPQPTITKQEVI
Kind of assay: protein-binding microarray; COS-7 nuclear extract on double-stranded Agilent 4x180k PBM; binding buffer, salt, pH and temperature not given in the material; high values mean tight binding. The conditions noted are these: chain copies: 2; label: 3' end of strand 1 on the slide; dsDNA, one strand shown. In outline:
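Double-stranded oligonucleotides of ~60 nt, representing ~44,000 test sequences in quadruplicate, made up a custom Agilent SurePrint G3 4x180k array. Nuclear extracts from COS-7 cells transiently transfected by CaPO4 with a human HNF4α isoform expression vector were applied, and bound HNF4α was imaged at 2-µm resolution on an Agilent G2565CA scanner. Binding signal refers to the background-corrected, normalized gProcessedSignal output of Agilent software.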
As for “CCCAAGATGGATTGGGTCCACACATTCCTAGCCTAGGGAGATTAGAGTATCGGTCGA”, the binding signal stood at 0.829 log2 normalized intensity. For the sequence “TATCAGTGTTGACCTCTGGACCTCATCTTCGCCTAGGGAGATTAGAGTATCGGTCGA”, the binding signal is 6.23 log2 normalized intensity. As for “CTTATAAATCTTCAACTGGAGGATAAAGTTGCCTAGGGAGATTAGAGTATCGGTCGA”, the binding signal was 1.09 log2 normalized intensity.

As to “TCAGCCTTCTCCGCGGCGGGCCCTCGACCTGCCTAGGGAGATTAGAGTATCGGTCGA”, the binding signal worked out at 0.757 log2 normalized intensity. For “AGCGATCATGGGTGACCCGTTAAGAATGAGGCCTAGGGAGATTAGAGTATCGGTCGA”, the binding signal was found to be 1.24 log2 normalized intensity. Consider “TGGTACTATGACCTTTCACCTTTTAGCTTGGCCTAGGGAGATTAGAGTATCGGTCGA”, for which the binding signal amounted to 6.25 log2 normalized intensity. Under “AAAGCCTAGGCTCCAGGGCACTGCCCTTTGGCCTAGGGAGATTAGAGTATCGGTCGA” stands 3.51 log2 normalized intensity.

In the case of “TCTTTTCTAAGACATAACACAGGTGACCTTGCCTAGGGAGATTAGAGTATCGGTCGA”, the binding signal was determined as 4.48 log2 normalized intensity. As for “GAGTTATCTTCCTCCCCCCTTGGCTACATGGCCTAGGGAGATTAGAGTATCGGTCGA”, the binding signal was determined as 4.15 log2 normalized intensity. With “TTATCTTGGTGCCTGCAGAGCCTCCCCATTGCCTAGGGAGATTAGAGTATCGGTCGA” the figure was 2.69 log2 normalized intensity; with “AGGCTGGGGCCCCATCGACCTTTGCTCCCGGCCTAGGGAGATTAGAGTATCGGTCGA”, 10.5 log2 normalized intensity. In the case of “GCCCTTTGCCCTTTGCCCAACCCTCTCCCAGCCTAGGGAGATTAGAGTATCGGTCGA”, the binding signal was 6.2 log2 normalized intensity. With “CCCCCTGTGATTACTTCCACTCTTGCAGATGCCTAGGGAGATTAGAGTATCGGTCGA” the figure was 0.911 log2 normalized intensity; with “GGACTTTGGCCCTCAGCCCAATGTGGTAGGGCCTAGGGAGATTAGAGTATCGGTCGA”, 6.09 log2 normalized intensity; with “CAGCAAGCATTAATCCCTGAGCCTGGACCTGCCTAGGGAGATTAGAGTATCGGTCGA”, 2.58 log2 normalized intensity. With “GAGACCCATTTTGGACTTTGACCTCCAAAAGCCTAGGGAGATTAGAGTATCGGTCGA” the figure was 11.3 log2 normalized intensity; with “ACTTTGACCTAGAAGCCAGGGACCAGGAAGGCCTAGGGAGATTAGAGTATCGGTCGA”, -0.796 log2 normalized intensity; with “CCCGCCTTTGACACAGGCGACCTTCGCTCGGCCTAGGGAGATTAGAGTATCGGTCGA”, 6.06 log2 normalized intensity.

For the sequence “GTGACCTTTGACCTCTGGCCTTTGCAGTTAGCCTAGGGAGATTAGAGTATCGGTCGA”, the binding signal came to 8.79 log2 normalized intensity. Under “TTTATCCTTTTTTGAAGGTTAAAGTCCATTGCCTAGGGAGATTAGAGTATCGGTCGA” stands 7.82 log2 normalized intensity; under “CAGAGAGAAGCCACTGCGACCTTTGCCCTCGCCTAGGGAGATTAGAGTATCGGTCGA”, 10 log2 normalized intensity. Under “TTCCTGGCCTCTCTGCAAATTTGCCTTGTCGCCTAGGGAGATTAGAGTATCGGTCGA” stands 0.448 log2 normalized intensity. On to “CCTAAATCTAAGCTGGACTTTGAACTTCATGCCTAGGGAGATTAGAGTATCGGTCGA”, for which the binding signal worked out at 9.68 log2 normalized intensity. “TGATGACTTTTGACCCCAGGGGAAACTCCAGCCTAGGGAGATTAGAGTATCGGTCGA”: the binding signal is 5.06 log2 normalized intensity. Under “ACTGAATGTGACCTTTTGGACCACAGAGTGGCCTAGGGAGATTAGAGTATCGGTCGA” stands 5.97 log2 normalized intensity. As for “TTAGGGAGGGGCCAGGACAAAGGTCCTGTGGCCTAGGGAGATTAGAGTATCGGTCGA”, the binding signal worked out at 2.51 log2 normalized intensity.

Turning to “AGGGTCTTTGCAACTGTGTGTGGCCTGCACGCCTAGGGAGATTAGAGTATCGGTCGA”, the binding signal was 1.53 log2 normalized intensity. With “GGTGAACTTTGAGACTATCCTTGGACCGCAGCCTAGGGAGATTAGAGTATCGGTCGA” the figure was 3.32 log2 normalized intensity; with “TCTTCCTAGGCAATCCCATGACCTTTGTACGCCTAGGGAGATTAGAGTATCGGTCGA”, 9.08 log2 normalized intensity; with “CAGCCTTTGGACTTTGAACTGCAACATCAGGCCTAGGGAGATTAGAGTATCGGTCGA”, 8.89 log2 normalized intensity. Take “AAGAGACTTTGCCCTTTTTTTCTCTCCCCTGCCTAGGGAGATTAGAGTATCGGTCGA”: the binding signal is 3.92 log2 normalized intensity. With “TGACCTTTGTCCTGGCACAACTGGATGGTGGCCTAGGGAGATTAGAGTATCGGTCGA” the figure was 5.2 log2 normalized intensity; with “AGGAGGCACTGATAAGCGTATTTCAACCTTGCCTAGGGAGATTAGAGTATCGGTCGA”, 0.651 log2 normalized intensity; with “ACCCCACTTTGGTTCACCGCTCACTGCTCCGCCTAGGGAGATTAGAGTATCGGTCGA”, -0.611 log2 normalized intensity. With “CCCTGCCTGACCTGCCCTTTGTCCCTCCTGGCCTAGGGAGATTAGAGTATCGGTCGA” the figure was 5.06 log2 normalized intensity; with “TCAAGCTCAATGCAACCAGTTGGTGGGTCAGCCTAGGGAGATTAGAGTATCGGTCGA”, 1.44 log2 normalized intensity; with “TCAGGCCATTTCACCTTTGCCCTGTCAGTCGCCTAGGGAGATTAGAGTATCGGTCGA”, 6.79 log2 normalized intensity. For the sequence “GGTCAATGTGCACATTCGAAGTTTTGCTCCGCCTAGGGAGATTAGAGTATCGGTCGA”, the binding signal amounted to 1.65 log2 normalized intensity.

For “AGGATGTGTGCTCGAGGTGGACTTTCCCCCGCCTAGGGAGATTAGAGTATCGGTCGA”, the binding signal stood at 6.75 log2 normalized intensity.

Turning to “GTCAAGTAGAGACCTGTCTTCCTGGTGACCGCCTAGGGAGATTAGAGTATCGGTCGA”, the binding signal was 2.25 log2 normalized intensity.

Consider “GACTCATCTCCAAACGAGACTTTGGACTTTGCCTAGGGAGATTAGAGTATCGGTCGA”, for which the binding signal came to 9.58 log2 normalized intensity.

For “ATGACCTTTGAGCAATAGGAAATGGGAGGGGCCTAGGGAGATTAGAGTATCGGTCGA”, the binding signal was 3.35 log2 normalized intensity.

On to “GTTAGAACAAAGTCCAAATTCCTAACTATGGCCTAGGGAGATTAGAGTATCGGTCGA”, for which the binding signal came to 4.38 log2 normalized intensity.
